We go through 25 compounds from PubChem BioAssay AID652126 (The Scripps Research Institute Molecular Screening Center, 2013).

In all, about 370,000 compounds went through this assay and about 3,700 (1%) were called active. This excerpt belongs to a sample that is enriched for actives. Values without a mark were called inactive.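 The calls were made as follows: active = activation above the mean over all tested compounds plus 3 SD (cut at about 0.9% in these data); inactive = the rest.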

The test system of the assay is Nuclear hormone receptor DAF-12 (Strongyloides stercoralis). Kind of assay: S. stercoralis DAF-12 nuclear receptor activators, primary screen, cell-based, luminescence, HEK293, GRIP1 co-expression, lit1-tk-luc (AID 652126).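 Also: 0% = DMSO-only wells and 100% = 3 µM delta7-dafachronic acid wells.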 As to conditions: HEK293 ssDAF-12/GRIP1 lit1-tk-luc reporter, at 6.8 µM, hits give high values, % of 3 µM dafachronic acid response.
On to `CCC(=O)N1CCC(C(N)=O)(N2CCCCC2)CC1`, for which the activation was -1.29%.

In the case of `CCOC(=O)[C@]12CCCC3=C1N(CCC3)C(=O)[C@@H](CC(=O)N1CCSCC1)C2`, the activation is 0.21%. For the compound `FC(F)(F)c1ccccc1Cc1c(-c2ccccc2)nc2c3ccccc3ccn12`, the activation is -0.19%. The result for `CCC(C)(C)NC(=O)c1cc([N+](=O)[O-])ccc1N1CCCCC1` reads -1.32%.

As for `Cc1ccc(-c2nc3c(C)cc(Br)cn3c2Cc2ccccc2)cc1`, the activation is -0.47%. The value for `COc1ccc(-c2cc(C(=O)NC(C(=O)O)C(C)C)c(C)o2)cc1OC` (stereo not given) was -0.63%; that for `C=CCN(Cc1ccc2c(c1)OCO2)C(C#CC1CC1)C(C)(C)C` (stereo not given) was -1.38%; that for `O=c1[nH]c(CCl)nc2cc(-c3ccc(Cl)cc3)sc12` was 1.53% (active). `COC(=O)c1cccc(Cn2ccc3ccc(-c4ccc5ccn(C(=O)c6ccccc6C)c5c4)cc32)c1`: the activation is 0.19%. On to `Cc1cccc(-n2c(O)c(C=Nc3ccccc3N)c(=O)[nH]c2=O)c1`, for which the activation is 1.8% (active). As for `C=CCn1c(SCC(N)=O)nnc1-c1ccccc1OC`, the activation was -0.81%. `COc1ccccc1C1=Nc2cccc3cccc(c23)N1`: the activation is -1.81%.

As for `O=C(COc1ccccc1Cl)Nc1ccccc1C(=O)NC1CC1`, the activation was -0.61%. The value for `CC(C)(C)c1ccc(CSc2nnc(-c3cccs3)o2)cc1` was -0.67%; that for `N#Cc1c(C(F)(F)F)cc(-c2ccc(Cl)cc2)nc1SCC(=O)O` was 1.77% (active); that for `Fc1ccc2nc(COCc3nc4ccc(F)cc4[nH]3)[nH]c2c1` was -1.23%. The result for `COc1cccc(N2CCN(CC(=O)N(C)Cc3ccc(F)cc3)CC2)c1` reads -1.79%. The result for `CCOC(=O)[C@]12CCCC=C1N(Cc1ccc(OC)cc1)C(=O)[C@@H]2CC(=O)NCc1cccs1` reads -1.35%. For `COC(=O)[C@]12C[C@H](CC(=O)NCc3cccs3)C(=O)N(CCc3ccc(OC)c(OC)c3)C1=C[C@H](C(C)C)O[C@@H]2C1CC1`, the activation is -0.56%. `Cc1ccc(NC(=O)c2cc([N+](=O)[O-])ccc2Cl)c(O)c1`: the activation was 1.5% (active). The result for `CC(C)N1CCCCC(NC(=O)C(C)(C)C)C1=O` (stereo not given) reads -1.27%. Take `COc1ccc(C2CC(c3cccs3)=Nc3ccccc3S2)cc1OC` (stereo not given): the activation was 1.64% (active). Regarding `CN(Cc1c(F)cccc1Cl)C(=O)CNC(=O)c1ccc2c(c1)OCO2`, the activation is -0.2%. In the case of `CCC(C)[C@@H](C(=O)OC)N(CCc1cn(Cc2ccccc2)nn1)S(=O)(=O)c1ccccc1Br` (stereo not given in full), the activation is -1.79%.

In the case of `CN(CCc1ccccc1)C(=O)Cn1nc(-c2ccccc2)ccc1=O`, the activation was -0.4%.
